Data from PubChem BioAssay (NCATS).
Inconclusive results are not listed. Some compounds were tested as several samples or in several runs, with calls that do not always agree. The source made the active and inactive calls. Unless noted, calls follow the shape of the dose curve; as a rule, active = well fitted curve in the direction sought with a large enough effect; inconclusive = small, poorly fitted or top-dose-only effect, or another doubt; inactive = no such curve, though single readings can be large; an effect the other way counts as inactive or inconclusive.

Key:
[1] = qHTS profiling of the MIPE4 collection as inhibitors of Plasmodium falciparum (HB3) proliferation (AID 743347; call rule not given here;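 also: plate controls were DMSO vehicle wells for no effect and artemisinin wells for full effect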); details: P. falciparum HB3 in erythrocytes, SYBR Green DNA, 72 h; at 28.5 µM (top of the series) unless noted
Summary of the method: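 Parasite DNA was quantified by SYBR Green I fluorescence (ex 485, em 535 nm) after overnight lysis in saponin/Triton buffer at room temperature. Cultures at 0.3% parasitemia and 2.5% hematocrit were first exposed to compound for 72 h at 37 C; signals were normalised to artemisinin (0.29 uM) and vehicle wells.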

[2] = High-throughput drug toxicity screening in the BPDCN cell line Gen2.2 (AID 1224824; call rule not given here;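 also: cells exposed to compounds for 48 h before reading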); details: Gen2.2 BPDCN cells; at 45.8 µM (top of the series) unless noted
Summary of the method: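 Gen2.2 cells, 500 per well in phenol red-free RPMI with 10% FBS, exposed to compounds 48 h at 37 C, 5% CO2; viability by CellTiter-Glo luminescence. Percent activity scaled to DMSO (100%) and 9.2 uM bortezomib final (0%).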

[3] = High-throughput drug toxicity screening in the BPDCN cell line Cal-1 (AID 1224825; call rule not given here); details: Cal-1 BPDCN cell viability, qHTS; at 45.8 µM (top of the series) unless noted
Summary of the method: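 CellTiter-Glo luminescence after 48 h compound exposure; percent activity scaled with DMSO as 100% and bortezomib (9.2 uM final) as 0%. Cal-1 cells seeded at 500/well in RPMI, 10% FBS, no phenol red.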

[4] = qHTS assay for measurement of the activity of small molecule inhibitors on Zika virus induced Caspase-3 activity in human iPSC derived neural progenitor cells (hNPCs) (AID 1224857); details: hNPCs ZIKV-induced caspase-3/7, Caspase-Glo luminescence, 6 h; series mostly up to 45.7 µM; also: nearly all actives have a fitted effect of over 65% in size; also: potency is read from the fitted curve at half-maximal effect
Summary of the method: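 Quantitative HTS format: human iPSC neural progenitors, 1 h compound pretreatment, ZIKV 2 FFU/cell for 6 h at 37 C. Percent inhibition derived from luminescent caspase-3/7 signal between uninfected and infected controls.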

[5] = qHTS assay for measurement of the activity of small molecule inhibitors on Zika virus induced Caspase-3 activity in human astrocytoma cells (AID 1224859); details: SNB-19 ZIKV-induced caspase-3/7, luminescence, 6 h; series mostly up to 45.7 µM; also: potency is read from the fitted curve at half-maximal effect
Summary of the method: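 Readout is luminescence from Caspase-Glo 3/7 added after a 6 h ZIKV infection (2 FFU/cell) of compound-pretreated (1 h) SNB-19 cells; data expressed as % inhibition versus uninfected and infected wells.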

[6] = qHTS Screen of the MIPE 4.0 Collection Against Ewings Sarcoma (RDES) (AID 1259252); details: RD-ES Ewing sarcoma viability, CellTiter-Glo, 48 h; series mostly up to 45.8 µM; also: nearly all actives have a fitted effect of over 35% in size; also: potency is read from the fitted curve at half-maximal effect
Summary of the method: (§1)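 Viability screen: 48 h incubation at 37C, 95% humidity, 5% CO2 with serially titrated compound, followed by CellTiter-Glo readout.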

[7] = qHTS assay to identify small molecule inhibitors of chordoma cells - UCH-1 (AID 1259355); details: UCH-1 chordoma viability, CellTiter-Glo, 48 h, combination, with auranofin plus four topoisomerase inhibitors; series mostly up to 46.1 µM; also: % is scaled to controls: 0 for no effect and ±100 for the full control effect; nearly all actives have a fitted effect of over 55% in size
Summary of the method: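 Screening used approved and investigational drugs in 15-point titration against 800 seeded cells per well. A fixed combination of auranofin with camptothecin, doxorubicin, rubitecan and topotecan followed compound addition, and growth was scored by CellTiter-Glo after 48hr.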

[8] = qHTS Screen of the MIPE 4.0 Collection Against Ewings Sarcoma (EW8) (AID 1259255); details: EW8 Ewing sarcoma viability, CellTiter-Glo, 48 h; series mostly up to 45.8 µM; also: nearly all actives have a fitted effect of over 35% in size; also: potency is read from the fitted curve at half-maximal effect;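 as to viability: 100% = DMSO-treated cells and 0% = medium-only wells without cells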
Summary of the method: as §1

[9] = qHTS Screen of the MIPE 4.0 Collection Against Ewings Sarcoma (TC32) (AID 1259256); details: TC32 Ewing sarcoma viability, CellTiter-Glo, 48 h; series mostly up to 45.8 µM; also: nearly all actives have a fitted effect of over 45% in size; also: potency is read from the fitted curve at half-maximal effect
Summary of the method: as §1

[10] = qHTS Screen of the MIPE 4.0 Collection Against Ewings Sarcoma (TC71) (AID 1259253); details: TC71 Ewing sarcoma viability, CellTiter-Glo, 48 h; series mostly up to 45.8 µM; also: potency is read from the fitted curve at half-maximal effect; nearly all actives have a fitted effect of over 40% in size
Summary of the method: as §1

Compound | growth, % of control [1] | cell viability, % of control (lower = more cytotoxic) [2] | viability (% of control) [3] | Potency [4] | Potency [5] | Potency [6] | Potency [7] | Potency [8] | Potency [9] | Potency [10]
O=C(O)CCNC(=O)c1ccc(N=Nc2ccc(O)c(C(=O)O)c2)cc1 | 73.4% | 171% | 130% | inactive | inactive | 9.35 µM (active) | inactive |  |  | 
CC(=O)N1CCN(c2ccc(OC[C@H]3CO[C@](Cn4ccnc4)(c4ccc(Cl)cc4Cl)O3)cc2)CC1 | 6.71% | 64.7% | 22.2% | inactive | inactive | 16.6 µM (active) | inactive |  |  | 
Nc1nc(Cl)nc2c1ncn2[C@H]1C[C@H](O)[C@@H](CO)O1 | 103% | 93.3% | 12% | inactive | inactive | 0.235 µM (active) | inactive | 0.372 µM (active) | 0.296 µM (active) | 
N[C@@H](Cc1cc(I)c(Oc2cc(I)c(O)c(I)c2)c(I)c1)C(=O)O | 75.1% | 163% | 123% | inactive | inactive | inactive | inactive | inactive | 3.72 µM (active) | 
COc1ccc2cc([C@H](C)C(=O)O)ccc2c1 | 102% | 127% | 135% | inactive | inactive | inactive | inactive | inactive | inactive | 
CCC[C@@H]1C[C@@H](C(=O)N[C@@H]([C@H]2O[C@H](SC)[C@H](O)[C@@H](O)[C@H]2O)[C@@H](C)O)N(C)C1 | 66.3% | 191% | 114% | inactive | inactive | inactive |  | inactive | inactive | 
OC(CN1CCN(c2cccc(Cl)c2)CC1)C(c1ccccc1)c1ccccc1 (configuration not stated) | 47% | 319% | 88.8% | inactive | inactive | inactive |  |  | 16.6 µM (active) | 
O=C(c1ccccc1)c1ccc2n1CCC2C(=O)O (configuration not stated) | 104% | 14.8% | 15.1% | 18.7 µM (active) | 16.6 µM (active) | 3.32 µM (active) | inactive | 6.62 µM (active) | 3.72 µM (active) | 
CCCCCCCCOc1ccccc1C(=O)Nc1ccc(C(=O)OCC[N+](C)(CC)CC)cc1 | 8.46% | 52.3% | 14.9% | 16.6 µM (active) and inactive | inactive | inactive |  | 16.6 µM (active) |  | 
COc1cc2c(N3CCN(C(=O)Nc4ccc(OC(C)C)cc4)CC3)ncnc2cc1OCCCN1CCCCC1 | 3.25% | 7.51% | 11.3% | inactive | inactive | 26.4 µM (active) |  | 23.5 µM (active) | 18.7 µM (active) | 
COc1cc(OC)c(C(=O)CCCN2CCCC2)c(OC)c1 | 75.7% | 165% | 101% | inactive | inactive | inactive | inactive | inactive | inactive | 
CNC[C@H](O)c1ccc(O)c(O)c1 | 78% [at 57.5 µM] | 50.3% [at 92.2 µM] | 79.5% [at 92.2 µM] | inactive | inactive | 42.9 µM (active) |  |  | 38.2 µM (active) | 
CS(=O)(=O)OCCCCOS(C)(=O)=O | 106% | 84.6% | 62.5% | inactive | inactive | inactive | inactive | inactive |  | 
NS(=O)(=O)c1cc(C(=O)O)c(NCc2ccco2)cc1Cl | 84.6% | 75.9% | 108% | inactive | inactive | inactive |  | inactive | inactive | 
O=C(CCc1ccc(O)cc1)c1c(O)cc(O)cc1O | 5.58% | 141% | 41.1% | inactive | inactive | 0.166 µM (active) |  | 5.9 µM (active) |  | 
CC1=C(C(=O)O)N2C(=O)[C@@H](NC(=O)[C@H](N)C3=CCC=CC3)[C@H]2SC1 | 51.2% | 145% | 99.4% | inactive | inactive | inactive |  | inactive | inactive | 
Nc1nc(N)c(N=O)c(OCC2CCCCC2)n1 | 36.5% | 18.1% | 15.6% | inactive | inactive | 14.8 µM (active) |  | 18.7 µM (active) | 9.35 µM (active) | 
CC(C)(S)[C@@H](N)C(=O)O | 95.7% | 117% | 106% | inactive | inactive | inactive | inactive | inactive | inactive | 
CC1(C)NC(=O)N(c2ccc([N+](=O)[O-])c(C(F)(F)F)c2)C1=O | 91% | 204% | 105% | inactive | inactive | inactive | inactive | inactive | inactive | 
Cc1nc(-c2ccc(OCC(C)C)c(C#N)c2)sc1C(=O)O | 62% | 41.7% | 105% | 5.26 µM (active) and inactive | 4.18 µM (active) | inactive |  | inactive | inactive | 
Nc1nc(OCc2ccccc2)c2[nH]cnc2n1 |  | 56% | 39.4% | inactive | inactive |  |  | 26.4 µM (active) |  | 13.2 µM (active)
CCCOc1ccc2nc(NC(=O)OC)[nH]c2c1 | 99.5% | 86.8% | 14.2% | inactive | inactive |  |  | 0.0066 µM (active) | inactive | 0.0093 µM (active)
CN(C)C(=O)[C@H](O)[C@H](Cc1ccccc1)NC(=O)c1cc2cc(Cl)ccc2[nH]1 | 2.28% | 238% | 43.4% | inactive | inactive | 18.7 µM (active) |  | 23.5 µM (active) |  | 
